# PLK1 PBD inh: inhibitors of human PLK1 polo-box domain binding; actives 2.8% (n = 360,000); P53350; Plk1 PBD binding of FITC phosphopeptide, fluorescence polarization; Potency, µM, for inactives: max response, negative = inhibition, usual class: inhibitors; AID 720504; further: potency means the concentration at half of the fitted maximal effect; series mostly up to about 57 µM; on the % scale 0 is the no-effect control and ±100 the full control effect; nearly all actives have a fitted effect of over 65% in size
# KAT2A inh: inhibitors of human GCN5L2 histone acetyltransferase | GCN5L2 HAT assay, ThioGlo1 CoA-SH fluorescence | Potency, µM (highest dose often 58.9 µM), without a hit: top-dose activity change, negative = inhibition, actives largely listed as inhibitors | actives 0.21% (n = 390,000) | AID 504327; further: potency means the concentration at half of the fitted maximal effect; on the % scale 0 is the no-effect control and ±100 the full control effect
#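 Enzyme at 20nM final was mixed with library compounds for 15 min at room temperature. Peptide H3(1-25) at 75uM, acetyl-CoA at 70uM and ThioGlo1 at 50uM were then added. Plates were read immediately and after 20 min (Ex340nm/Em540nm).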
# Rango dissoc inh: inhibitors of RanGTP-induced Rango-importin beta complex dissociation; O95149+P62826; Biochemical FRET Rango-importin beta, RanGTP-induced dissociation; Potency, µM (doses to about 46.1 µM), without a hit: at the top dose activity change, negative = inhibition; actives 0.071% (n = 340,000); calls by dose curve; further: potency means the concentration at half of the fitted maximal effect; % of control where 0% means no effect; nearly all actives have a fitted effect of over 45% in size
#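 Two FRET readings bracket the reaction: one 5 min after compound meets Rango–importin beta, another 45 min after RanGTP-RCC1 (0.6 uM Ran, 0.2 uM RCC1, 2 mM GTP) is added. Only the second defines inhibition.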
# PI5P4Ka inh: inhibitors of human PI5P4K alpha; P48426; PI5P4Kalpha enzyme, ADP-Glo luminescence, 60 min; stronger effect = lower value; max response, %; actives 1.2% (n = 330,000); AID 652105; active means max response of -50% or lower; inconclusive means between -30% and -50%; inactive means -30% or higher; further: value at the top dose of about 77 µM; on the % scale 0 is the no-effect control and ±100 the full control effect
#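 ADP-Glo luminescence end-point read after a 60 min room-temperature kinase reaction of PI5P4Kalpha plus substrate, initiated with ATP at 5 microM final. Buffer: 0.038 M HEPES pH 7.4, EGTA, 0.1% CHAPS, 5% DMSO.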
# VDR inhibitor: vitamin D3 receptor (human) inhibition; P11473; VDR-SRC2-3 peptide fluorescence polarization, 2 h; Potency, µM, for inactives: max response, negative = inhibition, most hits filed as inhibitors; actives 0.93% (n = 400,000); further: potency means the concentration at half of the fitted maximal effect; on the % scale 0 is the no-effect control and ±100 the full control effect
#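 Signal is fluorescence polarization, reporting how far test compounds block the interaction of VDR with the SRC2-3 coregulator peptide after a 2 h room-temperature incubation.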
# Rango-impB inh: prevents formation of the Rango-importin beta complex; Rango CFP/YFP FRET sensor + importin beta, 45 min; actives 0.031% (n = 340,000); Q14974; Potency, µM (series often up to 92.2 µM), inactives show top-dose inhibition of complex formation; AID 540263; calls by dose curve;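 further: potency means the concentration at half of the fitted maximal effect; 0% = DMSO wells and 100% = buffer wells lacking importin beta; nearly all actives have a fitted effect of over 15% in size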
# Target sequence (Q14974 whole entry, looked up): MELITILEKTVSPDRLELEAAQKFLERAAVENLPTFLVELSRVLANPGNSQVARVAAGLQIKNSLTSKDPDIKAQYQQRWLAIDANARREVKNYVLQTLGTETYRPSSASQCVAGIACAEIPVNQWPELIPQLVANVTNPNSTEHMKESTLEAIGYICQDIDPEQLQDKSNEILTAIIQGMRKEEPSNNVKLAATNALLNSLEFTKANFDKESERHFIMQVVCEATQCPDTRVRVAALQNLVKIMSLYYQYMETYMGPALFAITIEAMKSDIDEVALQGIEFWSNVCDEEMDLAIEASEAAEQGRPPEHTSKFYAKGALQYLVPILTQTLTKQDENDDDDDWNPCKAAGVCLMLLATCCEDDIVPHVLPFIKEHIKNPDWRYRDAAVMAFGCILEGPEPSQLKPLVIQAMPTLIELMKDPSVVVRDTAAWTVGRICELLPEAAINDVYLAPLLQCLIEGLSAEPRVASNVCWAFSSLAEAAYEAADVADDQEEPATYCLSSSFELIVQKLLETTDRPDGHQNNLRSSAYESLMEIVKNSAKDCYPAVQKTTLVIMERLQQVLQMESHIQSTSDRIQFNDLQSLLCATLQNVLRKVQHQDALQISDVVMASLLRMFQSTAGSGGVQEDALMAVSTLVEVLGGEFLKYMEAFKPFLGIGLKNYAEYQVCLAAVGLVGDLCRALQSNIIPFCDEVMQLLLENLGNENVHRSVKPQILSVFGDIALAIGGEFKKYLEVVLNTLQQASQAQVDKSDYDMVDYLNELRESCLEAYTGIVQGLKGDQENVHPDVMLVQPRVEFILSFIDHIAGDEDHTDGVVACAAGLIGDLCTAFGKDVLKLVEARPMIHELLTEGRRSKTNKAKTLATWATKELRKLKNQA
#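 FRET biosensor Rango (snurportin 1 IBB between N-terminal EYFP and C-terminal Cerulean), 50 nM in PBS/1 mM DTT/0.02% Tween-20/0.1% BSA, preincubated 5 min RT with compound; 0.125 microM importin beta added, 45 min RT, CFP/YFP FRET ratio read.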
# TbPYK confirm: confirmation of Trypanosoma brucei pyruvate kinase inhibitors. Potency, µM (highest dose often 76.9 µM), for inactives: top-dose activity change, negative = inhibition, most hits filed as inhibitors. recombinant TbPYK, Kinase-Glo ATP luminescence. actives 67% (n = 890). shares compounds with PLK1 PBD inh; further: potency means the concentration at half of the fitted maximal effect; on the % scale 0 is the no-effect control and ±100 the full control effect; nearly all actives have a fitted effect of over 70% in size
# TbPYK orthogonal: TbPYK inhibition, orthogonal confirmation; recombinant TbPYK, ADP-Glo luminescence, 60 min; AID 720584; shares compounds with PLK1 PBD inh; actives 62% (n = 890); Potency, µM (doses to about 76.9 µM), inactives show at the highest dose activity change, negative = inhibition, actives largely listed as inhibitors; further: potency means the concentration at half of the fitted maximal effect; on the % scale 0 is the no-effect control and ±100 the full control effect; nearly all actives have a fitted effect of over 75% in size
# Starred values were filed as active, the others as inactive; ? = inconclusive; . = not tested or not shown. Compounds with a hit are over-represented: about 3.6% of the library has one in this group of screens. Unless noted, the call rests on the fitted dose curve; in most records, active means well fitted curve in the direction sought with a large enough effect; inconclusive means small, poorly fitted or top-dose-only effect, or another doubt; inactive means no such curve, though single readings can be large; an effect the other way counts as inactive or inconclusive.
SMILES,PLK1 PBD inh,KAT2A inh,Rango dissoc inh,PI5P4Ka inh,VDR inhibitor,Rango-impB inh,TbPYK confirm,TbPYK orthogonal
Cc1ccc(CNC(=O)CCc2nnc3n(C)c(=O)c4sccc4n23)cc1,.,-7.5%,.,.,-12.3%,.,.,.
S=C(c1ccc(Br)cc1)N1CCN(Cc2ccccc2)CC1,6.7µM*,-12.3%,1.3%,.,?,0.0%,1.26µM*,8.91µM*
COC1=C(OC)C(=O)C(Sc2ccc3ccccc3c2)=CC1=O,0.752µM*,.,-5.9%,-90.8*,8.91µM*,0.3%,0.355µM*,2.24µM*
CCCCCOc1ccc(C(=O)N(Cc2ccccc2)C2CCS(=O)(=O)C2)cc1 (stereo not drawn),.,-5.1%,.,.,2.0%,.,.,.
CCCSCCCNC(=O)C1CCN(c2nn3cc(-c4ccc(F)cc4)nc3s2)CC1,.,-1.1%,.,.,0.4%,.,.,.
CC(=O)Nc1ccc(S(=O)(=O)NNc2cccc(C)c2)cc1,11.9µM*,?,-6.7%,?,79.4µM*,-2.9%,?,17.8µM*
CN(C)c1oc(-c2ccccc2[N+](=O)[O-])nc1C#N,26.7µM*,-12.9%,8.7%,-28.0,31.6µM*,0.0%,1.78µM*,4.47µM*
CCCCC1(C)OC(=O)C(=Cc2ccc(-c3ccc(Cl)c(C(=O)O)c3)o2)C(=O)O1 (stereo not drawn),4.23µM*,?,6.9%,-25.8,22.4µM*,?,15.8µM*,31.6µM*
C=CCOc1cccc(CNCCCN2CCOCC2)c1,-13.4%,-3.2%,-7.4%,3.1,-8.2%,0.4%,.,.
COc1cccc(C2=NS(=O)(=O)N(C)C(C(=O)Nc3ccccc3SC)=C2)c1,.,-7.7%,.,.,-8.1%,.,.,.
Oc1[nH]c(=S)sc1C=C1N=c2ccccc2=N1,-4.0%,-9.2%,-7.5%,-20.6,-5.8%,1.2%,22.4µM*,?
CC(C)CCNC(=O)NC(=O)CSc1ccc(S(=O)(=O)N2CCOCC2)cn1,?,-16.6%,11.7%,-21.4,18.0%,-6.6%,15.8µM*,14.1µM*
COc1ccc(-c2nnc(SCCC(=O)O)n2-c2ccccc2)cc1,-2.3%,-2.7%,-2.0%,.,2.0%,4.1%,7.94µM*,5.01µM*
COc1ccc(-c2nnc3ccc(SCC(=O)N4CCN(c5ccccc5)CC4)nn23)cc1,-21.2%,.,28.5%,-25.0,-7.1%,-3.5%,?,?
O=C(N/N=C/c1ccc(N2CCOCC2)o1)c1cccc([N+](=O)[O-])c1,?,-9.6%,14.4%,-2.8,?,0.0%,?,31.6µM*
Cn1c(=O)[nH]c(=O)c2c1nc(SCC(=O)O)n2Cc1ccccc1,-9.9%,-0.2%,14.1%,?,-18.9%,4.2%,?,?
Cc1c(Br)c(O)c(Br)c2sc(=O)oc12,26.7µM*,-25.3%,0.1%,-69.0*,?,1.2%,?,?
Cc1ccc(Cl)cc1N(C)C(=O)c1cc2ccc3cccnc3c2[nH]1,.,0.2%,.,.,-4.8%,.,.,.
CCn1c(C(=O)N2CCCC(C(=O)NCCc3ccc(C)cc3)C2)cc2sccc21 (stereo not drawn),0.5%,-1.1%,-4.7%,.,-0.3%,-3.1%,15.8µM*,31.6µM*
CS/C(=N\S(=O)(=O)c1ccccc1)c1ccccc1,6.4%,-1.9%,27.5%,-2.6,4.6%,5.1%,.,.
Cc1ccccc1S(=O)(=O)N1[C@@H](c2ccccc2)C(C(=O)O)=CC[C@H]1c1ccc(Cl)cc1,?,-16.6%,6.9%,-0.4,?,0.3%,.,.
CCOc1ccc(-n2c(=O)c3c(C)c(C)sc3n(CC(=O)c3ccccc3)c2=O)cc1,.,-3.5%,.,.,9.2%,.,.,.
CCOC(=O)C1=C(C)c2ccccc2N(C(=O)OC)C1(C)C(=O)OCC (stereo not drawn),?,?,7.3%,-29.0,?,0.1%,31.6µM*,39.8µM*
COc1cc(O)ccc1C1CC(=O)Nc2c1c(=O)nc(SCc1ccccc1C)n2C (stereo not drawn),.,-8.3%,.,.,6.6%,.,.,.
COc1cc(C2C=C(C34CC5CC(CC(C5)C3)C4)NC(=S)N2)cc(OC)c1OC (stereo not drawn),-15.9%,-9.1%,-15.9%,-1.1,-8.4%,0.6%,.,.
SMILES,PLK1 PBD inh,KAT2A inh,Rango dissoc inh,PI5P4Ka inh,VDR inhibitor,Rango-impB inh,TbPYK confirm,TbPYK orthogonal
CCS(=O)(=O)N1CC(=O)N(c2cccc(Cl)c2)C(C)(C(=O)NC2CCCCCC2)C1 (stereo not drawn),.,5.0%,.,.,7.0%,.,.,.
COc1ccc(-c2c(C)nn3c(N4CCN(c5ccccc5)CC4)cc(C)nc23)cc1OC,.,-0.9%,.,.,-17.3%,.,.,.
CC(=O)N(c1ccc2oc(=O)sc2c1)S(=O)(=O)c1cccc2cccnc12,-11.3%,-9.4%,-4.1%,-24.7,?,-1.4%,.,.
Cc1ccc(NC(=O)c2cc(N3C(=O)C=CC3=O)ccc2N2CCOCC2)cc1,2.99µM*,0.6%,-10.8%,-62.5*,28.2µM*,3.6%,10µM*,11.2µM*
C[C@H](NC(=O)CNC(=O)[C@@H](NC(=O)[C@H](Cc1ccccc1)NC(=O)CNC(=O)CNC(=O)[C@@H](N)Cc1ccccc1)[C@@H](C)O)C(=O)N[C@@H](CCCN=C(N)N)C(=O)N[C@@H](CCCCN)C(=O)N[C@@H](CO)C(=O)N[C@@H](C)C(=O)N[C@@H](CCCN=C(N)N)C(=O)N[C@H](CN)CCCCN,.,-1.1%,.,.,0.5%,.,.,.
CCCCn1nnnc1C1(C)CCC(=O)N1CCCn1ccnc1 (stereo not drawn),5.97µM*,.,.,-9.4,.,.,14.1µM*,35.5µM*
Cc1ccc(NC(=O)NC(=O)CN2CCN(c3ccc(O)cc3)CC2)c(C)c1,-7.9%,-8.6%,18.6%,-24.1,-8.3%,-0.6%,11.2µM*,5.62µM*
O=C1C2C(C(=O)N1/N=C/c1ccc(N3CCCCC3)o1)C1C=CC2C12CC2 (stereo not drawn),-4.1%,51.0%,-29.4%,?,89.1µM*,?,28.2µM*,31.6µM*
